An excerpt weighted towards active compounds, which were near 4.8% of everything screened.
DAX1 inh-1: inhibitors of DAX1 repression of SF-1 activated StAR promoter; HEK293T StAR-luciferase reporter, SF-1/DAX-1 repression relief; inhibition, % at 6.8 µM; 370,000 tested, 1.1% active; AID 652010;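 active means inhibition above the mean over all tested compounds plus 3 SD, cut at about 3.6% in these data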;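 further: 0% = DAX-1 cells with DMSO and 100% = cells lacking DAX-1 with DMSO; higher inhibition means more luminescence from relief of DAX-1 repression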
hcDAF-12 act: activates DAF-12 receptor from parasite H. contortus | HEK293 hcDAF-12 lit1-tk-luc reporter, luminescence; 0% DMSO, 100% Δ7-dafachronic acid | activation, % at 6.8 µM | 370,000 tested, 1.4% active | AID 652067;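 active means activation above the mean of all tested compounds plus 3 SD, cut at about 5.5% in these data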;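 further: 100% = response to 3 µM Δ7-dafachronic acid high control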
ssDAF12 agonist: activates DAF-12 receptor from parasite S. stercoralis; HEK293 ssDAF-12/GRIP1 lit1-tk-luc reporter, luminescence; % of 3 µM dafachronic acid response; activation, % at 6.8 µM; 370,000 tested, 1% active; AID 652126;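 active means activation above the mean over all tested compounds plus 3 SD, cut at about 0.9% in these data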;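 further: 0% = DMSO-only wells and 100% = 3 µM delta7-dafachronic acid wells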
SMARCA2 activ: increases SMARCA2 function in MMTV reporter cells; MG213 cells, MMTV-luciferase reporter, dexamethasone, overnight; activation, % at 9.1 µM; 370,000 tested, 1% active; in the data active means activation above about 7.8%;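 further: 0% = vehicle wells and 100% = reference activator wells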
hgDAF12 agonist: activates the H. glycines DAF-12 receptor ligand-binding domain | HEK293 GAL4-hgDAF12 UAS-luciferase reporter, agonist luminescence; normalized to butyrate control | activation, % at 6.8 µM | 370,000 tested, 1.8% active;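 active means activation above a cutoff set at the mean of all screened compounds plus 3 SD, cut at about 10% in these data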;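 further: 0% = DMSO wells and 100% = sodium butyrate wells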
DAX1 inh-2: inhibits human nuclear receptor DAX1 | AID 504766 | P51843 | inhibition, % at 6.75 µM | 340,000 tested, 0.99% active | HEK293 Gal4-DAX1 luciferase reporter, luminescence;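 active means inhibition above the mean over all tested compounds plus 3 SD, cut at about 4.2% in these data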;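 further: 0% = DAX1-transfected cells with DMSO and 100% = empty-vector control cells with DMSO; inhibition shows as a rise in luminescence from relieved DAX1 repression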
Target sequence (P51843 207-470 limits assumed): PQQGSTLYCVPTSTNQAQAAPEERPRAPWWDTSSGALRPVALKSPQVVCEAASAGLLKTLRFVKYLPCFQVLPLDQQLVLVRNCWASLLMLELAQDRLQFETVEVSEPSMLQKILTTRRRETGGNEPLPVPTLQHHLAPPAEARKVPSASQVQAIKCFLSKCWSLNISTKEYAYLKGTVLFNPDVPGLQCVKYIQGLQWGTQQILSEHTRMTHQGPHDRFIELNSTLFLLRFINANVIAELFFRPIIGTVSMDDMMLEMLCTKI
SMARCA2 conf: SMARCA2 activation, confirmation screen; shares compounds with SMARCA2 activ; MG213 cells, MMTV-luciferase with dexamethasone, luminescence, overnight; MG213 cells expressing E1A, Rb sequestered; DMSO wells 0%, reference activator 100%; 3,500 tested, 30% active; activation, % at 9.1 µM; AID 652260;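 active means activation above its plate's cutoff, the mean activation of tested wells plus 3 SD, cut at about 7.9% in these data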
VP16 Luc act: activates GAL4-VP16 luciferase, flagging SMARCA2 activator hits; HEK293 GAL4-VP16 pG5luc reporter, luciferase luminescence; scaled: DMSO wells 0%, SAHA wells 100%; 3,500 tested, 41% active; AID 686939; activation, % at 9.1 µM; shares compounds with SMARCA2 activ;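 active means activation above the solvent-only control well mean plus 3 SD, averaged across control plates, cut at about 5.2% in these data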
Numbers without * were called inactive; . = no result shown.

SMILES	DAX1 inh-1	hcDAF-12 act	ssDAF12 agonist	SMARCA2 activ	hgDAF12 agonist	DAX1 inh-2	SMARCA2 conf	VP16 Luc act
C(=N\Nc1nc(Nc2ccccc2)nc(N2CCOCC2)n1)/c1c[nH]c2ccccc12	0	4	0	9.6*	-3	.	1	7.7*
CCOC(=O)CNC(=S)N1CCn2c(nc3ccccc32)C1	-1	0	-2	9.8*	-3	-1	-2	0
CCNc1ccc(C(=O)OCC)cc1NC(=O)c1cc(S(=O)(=O)N2CCOCC2)ccc1C	0	-1	-1	-2	3	1	.	.
Cc1ccc(-n2sc3ccccc3c2=O)cc1	0	0	-1	8.0*	6	2	11*	2
O=C(NCc1ccccc1)c1noc2c1CCCC2	0	0	-1	5	8	1	.	.
O=C(CN1C2=NCCN2c2ccccc21)c1ccc2c(c1)OCO2	1	0	-1	0	3	-1	.	.
Cc1ccc(OCC(=O)Nc2cccc(C)n2)c(C)c1	3	4	0	11*	11*	1	3	12*
C[C@H](c1ccccc1)n1nnc(COCc2ccccc2)c1C#CCOCc1ccccc1	0	-1	-1	0	-1	2	.	.
COc1ccc(C(=O)/C=C/c2cccs2)c(OC(=O)N2CCOCC2)c1	-1	0	-1	1	-1	-1	.	.
NC(=O)c1ncn([C@@H]2O[C@H](CNCc3cccn3-c3ccncc3)[C@@H](O)[C@H]2O)n1	-1	-2	-1	8.4*	-2	1	0	-1
CCC/C=C/c1ccc(CN2C(CC(C)C)C(=O)N(Cc3cn(CCC4OCCO4)nn3)CCS2(=O)=O)cc1 (configuration not stated)	0	2	-1	-4	-2	0	.	.
COCCNC(=O)C(c1ccc(O)cc1)N(Cc1ccco1)C(=O)CCC(=O)Nc1ccccn1 (configuration not stated)	0	-2	-1	-1	2	-1	.	.
CCCn1c(N)c(N(CCOC)C(=O)c2cccc(F)c2)c(=O)[nH]c1=O	0	-1	-1	2	-1	0	.	.
COCCNC(=O)COC(=O)/C=C/c1cnc2ccccc2n1	-1	1	-1	12*	1	3	4	1
CCn1c(C(=O)NC2CCC(C)CC2)cc2sccc21 (configuration not stated)	1	-1	-1	-2	7	1	.	.
COc1ccc(C2CC(c3ccc(OC)c(OC)c3)=NN2C(=O)c2ccccc2)cc1 (configuration not stated)	0	-1	-2	13*	-1	0	13*	3
Cc1ccc(CNC(=O)Cc2csc(Nc3nc(=S)[nH]c4ccccc34)n2)cc1	1	5	0	-2	2	.	.	.
CC(=O)c1ccc(C(=O)N2CCc3c([nH]c4ccccc34)C2c2cccc(C)n2)s1 (configuration not stated)	0	3	0	-1	-3	1	.	.
O=C(CN1C(=O)S/C(=C\c2ccccc2)C1=O)NCCCn1ccnc1	0	1	-1	-2	3	0	.	.
CCOC(=O)c1sc2nc(CC(=O)OC)nc(N3CCN(c4ccc(OC)cc4)CC3)c2c1C	-2	-3	-1	-1	-2	-1	.	.
O=C(OCC#CCSc1nnc(-c2ccccc2)o1)c1ccc(F)cc1	.	2	-2	.	4	.	.	.
CCOC(=O)[C@]12CCCC=C1N(Cc1ccco1)C(=O)[C@H](CC(=O)NCCc1ccccc1OC)C2	1	0	-1	8.3*	-1	.	0	0
O=C(Nc1cccc(NC(=O)c2ccccc2Cl)c1)c1ccc([N+](=O)[O-])o1	-2	-2	-1	-1	-7	-2	.	.
Fc1cccc(Cl)c1CNCCCSc1ncccn1	0	-1	-1	-2	1	-1	.	.
CC1CCCCC12NC(=O)N(CC(=O)NCc1ccccc1)C2=O (configuration not stated)	0	1	-1	-1	3	0	.	.
SMILES	DAX1 inh-1	hcDAF-12 act	ssDAF12 agonist	SMARCA2 activ	hgDAF12 agonist	DAX1 inh-2	SMARCA2 conf	VP16 Luc act
COc1ccc(CNC(=O)Cn2nc([N+](=O)[O-])cc2C)cc1	0	-3	-1	0	-2	-1	.	.
N#C/C(=C\c1ccc(OC(=O)c2cccs2)cc1)c1nc2ccccc2[nH]1	0	1	0	13*	5	2	8.5*	6.2*
Cc1ccc(OCCCCCCN2CCNCC2)c(Br)c1	0	5.9*	-1	11*	4	4.7*	2	9.7*
Cc1cccnc1NC(N)=S	0	0	-1	-4	2	1	.	.
NC(=O)c1ccsc1NC(=O)CS(=O)(=O)c1ccc(F)cc1	0	-2	0	2	-3	-1	.	.
O=C(COC(=O)c1cccnc1SCC(=O)NCc1ccccc1)NCc1ccccc1	0	-1	-1	9.1*	1	0	7	2
O=C(COn1nnc2ccccc21)NCC1CCCCC1	1	1	0	8.8*	6	0	6	4
O=C(Nc1ccc2c(c1)OCCO2)C(=S)NCc1ccccc1	1	0	-1	9.7*	9	-1	5	4
N#CC(Cc1cccs1)c1nc2ccccc2[nH]1 (configuration not stated)	1	5	0	8.6*	2	3	2	2
O=C(N/N=C/C1CC2CCC1C2)c1ccc2c(c1)OCO2 (configuration not stated)	1	0	-1	8.2*	9	2	-1	-1
Cc1ccc2c(ccc[n+]2CC(=O)c2ccccc2)c1	0	2	-1	12*	3	0	-4	0
Cc1cc(NC(=O)CCc2ccc(C)o2)no1	-1	0	-1	1	0	-1	.	.
CCN(c1ccccc1)S(=O)(=O)c1ccc(C(=O)Nc2nnc(C3CC3)o2)cc1	-2	-1	-1	-4	-1	-2	.	.
CC1CCN(C(=O)C2CCN(S(=O)(=O)c3cnc[nH]3)CC2)CC1	0	-2	-1	-3	2	1	.	.
COc1ccc(Oc2nc(-c3ccccn3)nc3ccccc23)cc1	1	0	0	8.3*	3	.	-6	-2
COc1ccc(C=O)cc1COc1ccc(F)cc1F	0	-2	-1	0	0	1	.	.
O=C(CNc1ccc(Br)cc1)c1ccc(Br)s1	0	3	0	9.3*	2	2	10*	3
O=C1N/C(=C/c2ccc(N3CCOCC3)o2)C(=O)N1c1ccccc1	-1	1	-1	14*	0	-2	3	2
Cc1cc(Br)ccc1NC(=O)CNC(=O)COc1ccccc1C	2	-1	0	-1	2	0	.	.

Assay outcomes: PubChem, The Scripps Research Institute Molecular Screening Center
